High-throughput results from PubChem BioAssay.
MPTP inh: permeability transition pore inhibition. isolated mouse mitochondria, Ca2+ swelling absorbance, 30 min. inhibition, % at 10 µM. actives 1.4% (n = 360,000). AID 602449;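 active = inhibition of 50% or more, scaled per plate between neutral and stimulator controls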;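 note: 0% = DMSO wells given calcium and 100% = 1 mM EGTA wells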
SKN-1 inh: inhibitors of C. elegans SKN-1. inhibition, % at 21.8 µM. C. elegans VP596 Pgst-4::GFP/RFP ratio, acrylamide-induced, 24 h. AID 624304. actives 0.49% (n = 360,000);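 active = interference check ratio from 0.5 to 1.5 plus GFP to RFP signal ratio inhibition reaching or exceeding a fixed threshold, cut at about 30% in these data, passing the limit was not always enough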
CendR NRP1 mod: modulators of CendR peptide binding to human neuropilin-1; O14786; FAM-RPARPAR peptide binding to NRP-1, fluorescence polarization; actives 0.85% (n = 360,000); inhibition, % at 25 µM;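 active = inhibition or corrected inhibition above about 18%, plus a signal ratio from 0.5 to 1.5, limit read from the data, passing the limit was not always enough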
ATG4B inh: inhibitors of human ATG4B cysteine protease; Q9Y4P1; ATG4B cleavage of LC3-PLA2, NBD-HPC fluorescence, 1 h; inhibition, % at 8.33 µM; actives 0.51% (n = 340,000); in the data active = inhibition above about 40%
Target sequence (Q9Y4P1 whole entry, looked up): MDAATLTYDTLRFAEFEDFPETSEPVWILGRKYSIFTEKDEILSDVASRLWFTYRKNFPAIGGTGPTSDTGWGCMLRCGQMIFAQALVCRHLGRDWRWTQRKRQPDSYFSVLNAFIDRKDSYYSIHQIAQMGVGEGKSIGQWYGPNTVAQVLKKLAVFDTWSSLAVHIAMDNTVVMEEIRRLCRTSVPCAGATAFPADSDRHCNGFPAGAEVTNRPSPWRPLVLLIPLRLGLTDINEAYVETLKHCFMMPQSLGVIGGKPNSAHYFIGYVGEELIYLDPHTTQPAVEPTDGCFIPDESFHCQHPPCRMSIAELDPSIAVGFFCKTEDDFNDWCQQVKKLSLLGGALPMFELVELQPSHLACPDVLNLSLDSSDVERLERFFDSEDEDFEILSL
CFTR F508del cor: CFTR F508del correction in bronchial cells | actives 0.36% (n = 350,000) | CFBE cells, YFP halide quenching; stimulated with forskolin plus potentiator P3; % fluorescence drop versus neutral controls | AID 720511 | activity (quench increase), % at 7.58 µM;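 active = mean added fluorescence quench of at least 8% versus neutral control, with both replicates also reaching 8%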;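 note: cells transiently co-express mutant CFTR-F508del with the halide-sensitive YFP; corrector assay measuring rescue of mutant channel to the surface after 24 h compound exposure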
MPTP counter: Rhodamine 123 counter-screen of mitochondrial pore hits; inhibition, % at 10 µM; isolated mitochondria, membrane potential, Rhodamine 123 fluorescence; actives 78% (n = 5,000); AID 624504; shares compounds with MPTP inh; in the data active = inhibition above about 22%;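 note: 0% = DMSO vehicle and 100% = positive control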
MPTP abs DR: MPTP inhibition, dose response swelling confirmation. shares compounds with MPTP inh. isolated mitochondria swelling, absorbance. IC50, µM. actives 58% (n = 780); in the data active = IC50 below about 20 µM
MPTP cs DR: MPTP inhibitor counter-screen activity, dose response. actives 49% (n = 780). isolated mitochondria counterscreen, fluorescence read-out. AID 651564. shares compounds with MPTP inh. IC50, µM; in the data active = IC50 below about 80 µM
* = called active by the depositor; ? = inconclusive; / = no result given. An excerpt weighted towards active compounds, which were near 2.7% of everything screened.

SMILES | MPTP inh | SKN-1 inh | CendR NRP1 mod | ATG4B inh | CFTR F508del cor | MPTP counter | others
O=[N+]([O-])c1cc(C(F)(F)F)ccc1NCCCCNS(=O)(=O)c1ccc2ccccc2c1 | 91* | -13 | -12 | -14 | / | 79*
O=C(N/N=C/c1ccccc1Cl)c1[nH]c2ccc(Br)cc2c1-c1ccccc1 | 82* | 10 | 1 | 8 | / | 88*
CC(C)NC(=O)Nc1ccc2c(c1)C(=O)N([C@H](C)CO)C[C@H](C)[C@@H](CN(C)Cc1ccccc1)OCCCC[C@H](C)O2 | / | / | / | / | 2 | /
O=C(NCCOc1ccccc1)c1cc(C(=O)NCCOc2ccccc2)cc([N+](=O)[O-])c1 | 56* | 12 | 1 | -23 | / | 93*
CC(NC(=O)Nc1nnc(C(F)(F)F)s1)(C(F)(F)F)C(F)(F)F | 94* | 32* | -16 | -8 | / | 110*
O=C(NC(=S)Nc1ccc(N2CCOCC2)cc1)c1cccc(Cl)c1Cl | 0 | 2 | 8 | -10 | 2 | /
CCN1CCc2nc3sc(C(=O)N4CCc5ccccc5C4)c(N)c3cc2C1 | -1 | 11 | -19 | 6 | 4 | /
O=C(Nc1cccc(C(F)(F)F)c1)N1CCC(c2nc(-c3ccc(F)cc3)no2)CC1 | 77* | -6 | -9 | 9 | / | 89*
C[C@@H]1CN([C@@H](C)CO)S(=O)(=O)c2ccc(-c3ccncc3)cc2O[C@H]1CN(C)Cc1ccc(Oc2ccccc2)cc1 | / | / | / | / | -4 | /
Cc1cc(C)cc(Nc2ccc(C(=O)O)cc2[N+](=O)[O-])c1 | 1 | 19 | -6 | -3 | -3 | /
Cc1cccc(NC(=O)CSC2=NN3CCCC(=O)N=C3S2)c1C | 2 | 10 | -3 | -2 | 2 | /
CCC(=O)N1C[C@@H](C)[C@H](OC)CN(C)C(=O)c2cc(NC(=O)c3ccno3)ccc2OC[C@@H]1C | / | / | / | / | 3 | /
CC(C)c1noc2ncc(C(=O)c3cc(Cl)cc(Cl)c3O)cc12 | 94* | -9 | -2 | 7 | / | 105*
CCNC(=O)c1cc2c(c(-c3cccc(-c4cccc(C(=O)N(C)C)c4)c3)n1)[C@@H](CCO)N([S@](=O)C(C)(C)C)C2 | / | / | / | / | 0 | /
CCCN(CCC)CC(O)Cn1cc(/C=C/C(=O)c2cccs2)c2ccccc21 (stereo not given) | 74* | 1 | -118 | -7 | -1 | -16
C/C=C/c1ccc2c(c1)[C@@H]1[C@@H](CCN1C(=O)c1cnccn1)[C@H](CO)N2 | / | / | / | / | 0 | /
CC(/C=N/NC(=O)CSc1nc(C)cc(C)n1)=C\c1ccccc1 | 50* | 12 | -55 | -20 | / | 53*
CCCN(C)C[C@@H]1Oc2cc(-c3cccc(OC)c3)ccc2S(=O)(=O)N([C@H](C)CO)C[C@@H]1C | / | / | / | / | -3 | /
Cc1ccc(C(=O)NNC(=S)NC(=O)c2ccc(Cl)cc2)cc1 | 91* | 6 | -5 | 2 | / | 9
Cc1ccc(NC(=O)c2ccc(OC(F)(F)F)cc2)cc1S(=O)(=O)N(C)C | 78* | 1 | -6 | -7 | / | 86*
CC(C)(C#CCN1CCCCC1)OCCOC(c1ccccc1)c1ccccc1 | 77* | 7 | 4 | 10 | / | 12 | MPTP abs DR=20*;MPTP cs DR=20*
Cc1ccc(-c2csc(N/N=C/C=C/c3ccccc3)n2)cc1 | 2 | -2 | -12 | -4 | / | /
Cc1ccc(NS(=O)(=O)c2ccc3c(c2)n(C)c(=O)n3C)cc1 | -1 | 10 | 4 | -6 | / | /
COc1ccc(N=Nc2nc(-c3ccccc3)c(-c3ccccc3)[nH]2)cc1 | 41 | 10 | -64 | 26 | / | /
O=C(CSc1ccncc1)Nc1ccc2ccccc2c1 | 0 | 7 | -33 | -11 | 0 | /
SMILES | MPTP inh | SKN-1 inh | CendR NRP1 mod | ATG4B inh | CFTR F508del cor | MPTP counter | others
C[C@@H]1CN([C@@H](C)CO)C(=O)c2cc(NC(=O)Nc3ccccc3)ccc2O[C@@H]1CN(C)S(=O)(=O)c1ccc(F)cc1 | / | / | / | / | 1 | /
CCN1CCN(c2cc(N3CCc4ccccc4C3)c(F)cc2[N+](=O)[O-])CC1 | 104* | 9 | 8 | 17 | / | -12
O=C(C1CCCCC1)N1C[C@H]2[C@@H](c3ccccc31)[C@H](CO)N2C(=O)c1ccccc1F | / | / | / | / | 2 | /
Cc1[nH]n(-c2ccc(F)cc2)c(=O)c1/C=N/c1sc2c(c1C#N)CCCC2 | 106* | 28 | -14 | 2 | / | 25*
CO[C@@H]1CN(C)C(=O)c2ccc(NC(=O)Nc3c(C)noc3C)cc2OC[C@H](C)NC[C@H]1C | / | / | / | / | 8 | /
CCOC(=O)c1c(-c2ccccc2)csc1NC(=O)CSc1nnc(C)s1 | 67* | -6 | -5 | -5 | / | 46*
CN(C)c1ccc(CC(=O)N2CCCC(c3cc(C(=O)Nc4ccccc4)no3)C2)cc1 (stereo not given) | 1 | 8 | 4 | / | 1 | /
COc1ccc(N/N=C/c2c(C(=O)O)ccc3ccccc23)cc1 | 82* | 6 | 1 | -16 | ? | 52*
CC(C)c1ccc(CNc2nc(NCC3CC3)nc3ccsc23)cc1 | 80* | 12 | 0 | / | 6 | 99*
CCN(CC)CCn1c(=N)n(CC(O)COc2cccc(C)c2)c2ccccc21 (stereo not given) | 71* | 7 | 6 | 8 | -2 | -4 | MPTP abs DR=4.5*;MPTP cs DR=66*
O=C(CC1NCCc2ccccc21)Nc1ccc(Oc2ccccc2)cc1 (stereo not given) | 92* | 3 | 18 | 9 | 1 | -17 | MPTP abs DR=4.7*;MPTP cs DR=36*
CC1CCN(CCCCOc2ccc(Cl)cc2)CC1 | -1 | 20 | 0 | -5 | / | /
Cc1ccc(-c2csc(NC(=O)CSc3nnc4c(n3)[nH]c3ccccc34)n2)cc1 | 88* | -5 | 0 | 5 | / | 56*
Cc1ccc(CNC(=O)c2cc(-c3cc(C)cc(C)c3O)n[nH]2)cc1 | 88* | -1 | 2 | 2 | 0 | 73*
C[C@@H]1CN([C@H](C)CO)C(=O)Cc2cc(N(C)C)ccc2O[C@H]1CN(C)Cc1ccc2c(c1)OCO2 | / | / | / | / | 2 | /
S=C(NCCCN1CCOCC1)NCCCN1CCOCC1 | 0 | 7 | -2 | 2 | 2 | /
Cc1cc2nc(C)n(CCCNC(=O)Nc3cccc4ccccc34)c2cc1C | 88* | 4 | 6 | -17 | / | 91*
CCOc1ccccc1N1CCN(C(=O)c2cccc(-c3ccc(O)cc3)c2)CC1 | 0 | -18 | 5 | -10 | / | /
COc1ccc(NS(=O)(=O)c2ccc(C(=O)N3CCCCCC3)cc2)cc1 | 54* | -1 | -12 | 6 | 1 | 57*
Cc1nc2ccccc2n1Cc1ccccc1Br | 73* | 3 | 4 | -4 | 6 | 81*
